14-3-3 PPI: 14-3-3 gamma protein interaction modulation | P61981 | inhibition, % at 40 µM | 160,000 compounds, 0.19% hits | FP, 14-3-3gamma / TMR-pS259-Raf peptide binding; in the data active = inhibition above about 30%
Target sequence (P61981 whole entry, looked up): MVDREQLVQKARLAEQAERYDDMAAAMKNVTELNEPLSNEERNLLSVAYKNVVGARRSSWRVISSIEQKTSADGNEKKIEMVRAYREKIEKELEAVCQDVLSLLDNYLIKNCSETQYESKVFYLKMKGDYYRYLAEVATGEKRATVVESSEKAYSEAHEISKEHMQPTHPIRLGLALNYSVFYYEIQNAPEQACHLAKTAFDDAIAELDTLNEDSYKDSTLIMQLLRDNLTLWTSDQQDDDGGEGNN
Hits are given with their value; - = inactive; ! = a repeat was not active. Many of the other results were omitted from the sample, so hits are more common in it than they were.

SMILES | 14-3-3 PPI
CCOC(=O)c1ccc(NC(=O)CN2CCCCC2)cc1 | 30.5
CC(C)c1ccc(NC(=O)c2cc(S(=O)(=O)N3CCN(c4ccccc4)CC3)ccc2F)cc1 | -
CN(Cc1ccco1)C(=O)c1ccc2c(c1)N(Cc1cccc(F)c1)C(=O)c1ccccc1S2 | -
Cc1ccccc1CS(=O)(=O)Cc1ccc(C(=O)NCc2ccccn2)o1 | 33.5
CCSC1(SCC)N=C(N)C2(C#N)C(c3ccccc3)NC(C)=C(C)C12C#N (stereo unspecified) | -
CCC1CCCCN1C(=O)c1nn2c(c1Br)NC(c1cccs1)CC2C(F)(F)F (stereo unspecified) | -
N#Cc1c(N=Cc2cc([N+](=O)[O-])ccc2O)sc2c1CCCC2 | -
CCOc1ccc2[nH]c(=O)c(CN(CC3COCCO3)C(=O)C3CC3)cc2c1 (stereo unspecified) | 39.5
Cc1ccc(S(=O)(=O)N2CCCC2C(=O)O)cc1 (stereo unspecified) | 53.0!
CCn1c2ccc(Cl)cc2c2nc3ccccc3nc21 | -
CC(=O)Nc1ccc(S(=O)(=O)N2CCCCC2c2cccnc2)cc1 (stereo unspecified) | -
CCCSc1nnc2c(n1)OC(C1CC=C(C)CC1C)Nc1ccccc1-2 (stereo unspecified) | -
Cc1ccccc1CS(=O)(=O)Cc1ccc(C(=O)NCc2ccco2)o1 | -
O=C(C1=C(O)C(=O)N(c2nncs2)C1c1cccc(Br)c1)c1cccs1 (stereo unspecified) | 84
O=C(Nc1cccc(C(F)(F)F)c1)c1ccc(Br)c([N+](=O)[O-])c1 | 73.4
COCCCNC(=O)CN1C(=O)c2ccccc2C1=O | -
CCCCSc1nnc2c(n1)OC1(CCCC1)Nc1ccccc1-2 | 117
CCC(=O)Nc1ccc(S(=O)(=O)Nc2cc(C)on2)cc1 | -
O=C1c2ccc(Oc3ccc([N+](=O)[O-])cc3)cc2C(=O)N1CC1CCCO1 (stereo unspecified) | -
Clc1ccc(-c2nc3ncccn3c2Nc2ccc3c(c2)OCO3)cc1 | -
CCOC(=O)c1ccc(N=Cc2ccc(OC(=O)c3ccc(OC)cc3)c([N+](=O)[O-])c2)cc1 | -
OC(CN1CCCCC1)CN(c1ccccc1)c1ccccc1 (stereo unspecified) | -
CCCn1c(=O)c(C(=O)Nc2cccc(Br)c2)c(O)c2ccccc21 | -
Cc1cc(I)ccc1NC(=O)c1cncc(Br)c1 | -
CC1CC(C)CN(C(=O)CC(C(=O)N2CCc3ccccc32)n2ccnc2)C1 (stereo unspecified) | -
SMILES | 14-3-3 PPI
CCC(=O)Nc1nc2ccc(OC)cc2s1 | -
CC1(C)CC(=S)C=C(N2CCCCC2)C1 | 125
CSc1nnc2c(n1)OC(C1CC=C(C)CC1C)Nc1ccc(Br)cc1-2 (stereo unspecified) | -
Cc1cccc(CCN=c2c([N+](=O)[O-])nn(-c3ccccc3)n2O)c1 | -
O=C(O)C1CCCCN1S(=O)(=O)c1ccc(Cl)cc1 (stereo unspecified) | -
N#Cc1c(N=Cc2ccc([N+](=O)[O-])s2)sc2c1CCCC2 | 63
O=C(NCc1ccc(CNC(=O)c2ccccc2)cc1)c1ccccc1 | -
CC1=NN(c2ccc([N+](=O)[O-])cc2)C(=O)CO1 | -
CCCCSc1nnc2c(n1)OC(CC)Nc1ccc(Br)cc1-2 (stereo unspecified) | -
CCn1cc(C(=O)NCc2ccco2)c(=O)c2cc(S(=O)(=O)N3CCCCCC3)ccc21 | -
Cc1ccc(C2CC(=O)C3=C(C2)Nc2ccccc2NC3c2ccccc2C(F)(F)F)cc1 (stereo unspecified) | -
Cc1ccc(S(=O)(=O)N(C)CCC#N)cc1 | -
O=C(O)c1cc(-c2ccco2)[nH]n1 | -
CCCCOc1ccc(NC2=C(N3CCOCC3)C(=O)c3ccccc3C2=O)cc1 | -
O=C(NCc1ccc(F)cc1)c1ccc(Cn2c(=O)[nH]c3ccsc3c2=O)cc1 | -
CCOC(=O)c1ccc(NC(=O)Cn2cccc2)cc1 | -
CCCSc1nnc2c(n1)OC(C=Cc1ccco1)Nc1ccc(Br)cc1-2 (stereo unspecified) | 58
NC(=O)CN(Cc1ccccc1)S(=O)(=O)c1ccc(Br)cc1 | -
Clc1ccc(Sc2c(-c3ccccc3)nc3ncccn23)cc1 | 39
CCCC(O)C#CCN(CC)CC (stereo unspecified) | -
N#Cc1c(N=Cc2ccc(Cl)c([N+](=O)[O-])c2)sc2c1CCCC2 | -
COc1ccc(C=Nc2ccc3ncccc3c2)cc1 | -
FC(F)(F)c1cc(-c2ccc3c(c2)OCO3)nc(NC2CCCCC2)n1 | -
CCn1c2ccccc2c2nc3cc4ccccc4cc3nc21 | 116
CCOc1ccc(N(CC)C(=O)c2cc3cc4ccc(OC)cc4nc3o2)cc1 | -
SMILES | 14-3-3 PPI
Cc1ccc(Cl)cc1NC(=O)COc1ccc([N+](=O)[O-])cc1 | -
CCC(=O)N1CCc2cc(S(=O)(=O)N3CCCCC3c3cccnc3)ccc21 (stereo unspecified) | -
CCCC(=O)Nc1c2c(nn1-c1ccc(Cl)cc1)CS(=O)(=O)C2 | -
CSc1nnc2c(n1)OC(c1ccc(OCc3ccccc3)cc1)Nc1ccccc1-2 (stereo unspecified) | 33
Cc1ccc(C)c(-n2c(CCC(=O)O)ccc2-c2ccc(F)cc2)c1 | -
Cc1ccc(-c2c(C(=O)Nc3ccc(N(C)C)cc3)oc(=O)c3ccccc23)cc1 | 39
O=C(COc1nsnc1N1CCOCC1)Nc1ccc(F)cc1 | -
CCCC(=O)N1c2ccccc2-c2nnc(SC)nc2OC1c1ccc(OC)cc1OC (stereo unspecified) | -
O=C(Nc1cc([N+](=O)[O-])ccc1O)c1ccc([N+](=O)[O-])cc1 | -
CCOc1ccc(C2Nc3ccccc3-c3nnc(SCC)nc3O2)cc1 (stereo unspecified) | -
CC(C)(C)n1cnc2cc(NCc3ccncc3)ccc21 | -
CSc1nnc2c(n1)OC(c1ccc(Br)s1)Nc1ccccc1-2 (stereo unspecified) | -
COc1ccc2cc3cc(C(=O)NC(C)CCc4ccccc4)oc3nc2c1 (stereo unspecified) | 144.7
O=C(NC1CCCCC1)C1CCCN(S(=O)(=O)N2CCCC2)C1 (stereo unspecified) | -
Cc1ccc(CNC(=O)c2c(C)cc(=O)oc2C)cc1 | -
c1coc(-c2cc(C3CCNCC3)[nH]n2)c1 | 42.2
O=S(=O)(Nc1nc2ccccc2nc1Nc1ccccc1)c1ccc(Cl)cc1 | -
CCSc1nnc2c(n1)OC(C1CC=C(C)CC1C)Nc1ccccc1-2 (stereo unspecified) | -
Oc1cc(O)c(C(O)(C(F)(F)F)C(F)(F)F)c(O)c1 | -
Cc1[nH]c2ccccc2c1C(=O)CSc1ncnc2sc3c(c12)CCCC3 | -
CCOc1ccc(Sc2cc(C(=O)NCc3ccc4c(c3)OCO4)c3ccccc3n2)cc1 | -
Cc1ccc(S(=O)(=O)Nc2cc(C(=O)NCCc3ccccc3)ccc2N2CCCC2)cc1 | -
O=C1C2C3CC(C(Br)C3Br)C2C(=O)N1c1ccccc1O (stereo unspecified) | -

Assay outcomes: PubChem BioAssay, Emory University Molecular Libraries Screening Center
